# Bioassay records as filed in PubChem.
# Peg3 imprint = genomic imprint erasure induction | Potency, µM (titrated, usually from 60.7 µM), most hits filed as activators | actives 0.02% (n = 110,000) | mouse ES Peg3-LacZ reporter, beta-gal luminescence, 40 h | AID 1948
#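 Imprint erasure is scored as LacZ activity from the silenced maternal Peg3 allele in feeder-free female ES cells cultured 40 h with LIF. Luminescence is normalized to in-plate negative controls and fitted to the Hill equation.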
# IkB signaling = IkB pathway inhibition in ABC-DLBCL cells. ABC-DLBCL IkBa-CBG/CBR dual luciferase ratio, 4 h; response scale: scaled: untreated 0%, proteasome inhibitor 100%. Potency, µM (series often up to 57.1 µM). actives 0.04% (n = 110,000); active means well fitted curve in the direction sought with a large enough effect in the signal ratio, not every such curve was filed as active; inconclusive means small, poorly fitted or top-dose-only effect, or a change in a side signal; the % refers to the signal ratio;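 further: the direction sought is a rising ratio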
#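 Curves were fitted separately to fusion (green), unfused (red) and ratio luminescence, then classed by r2, magnitude and activity. Cells: OCI-Ly3, 4 h compound plus doxycycline at 37C; 10 uM MG-132 defined full response.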
# CRE Fsk mod = CRE-bla signaling modulation under forskolin stimulation; CHO CRE-bla reporter (cAMP response element driving beta-lactamase), forskolin EC10, beta-lactamase ratio; Potency, µM (doses to about 38.2 µM), usual class: activators; actives 2.5% (n = 71,000); AID 662; active means well fitted activation curve with a large enough effect in the signal ratio, with a control signal flat, not every such curve was filed as active; inconclusive means small, poorly fitted or top-dose-only effect, or effect the other way, or a change in a side signal; the % refers to the signal ratio
#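 Titrated compounds plus EC10 NKH 477 on CHO CRE-bla cells, 3 h, 37 °C. CCF4, 2 h RT. Ratio 460/530 nm → AC50.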
# p53ts 32C tox = cytotoxicity in p53ts cells at permissive temperature; H1299-p53A138V at 32C, ATP luminescence viability, 24 h; Potency, µM (highest dose often 46.1 µM), hits mostly cytotoxic; actives 0.93% (n = 130,000); further: nearly all actives have a fitted effect of over 55% in size
#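 H1299-p53 A138V cells (temperature-sensitive p53) exposed 24 h to up to 46 uM compound at 32C, where p53 is wild-type in conformation. Viability read as ATP luminescence and normalised to DMSO and 100 uM tamoxifen. AC50 fitted with the Hill equation.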
# p53ts 39C kill = p53ts cell cytotoxicity, nonpermissive temperature; H1299-p53A138V viability at 39C, ATP luminescence, 24 h; Potency, µM (top dose mostly 46.1 µM), most hits filed as cytotoxic; actives 1.5% (n = 130,000); further: nearly all actives have a fitted effect of over 55% in size
# Numbers stand for hits; n = inactive; u = inconclusive; x = not tested or not shown; [ ] = remark or other dose. In the library only some 3% were active in any assay of this set; here they are far more common. Unless noted, the call rests on the fitted dose curve; in most records, active means well fitted curve in the direction sought with a large enough effect; inconclusive means small, poorly fitted or top-dose-only effect, or another doubt; inactive means no such curve, though single readings can be large; an effect the other way counts as inactive or inconclusive.
SMILES,Peg3 imprint,IkB signaling,CRE Fsk mod,p53ts 32C tox,p53ts 39C kill
Cc1ccc2nc(-c3sc4nc(C)ccc4c3N)[nH]c2c1,x,x,x,13µM,10µM
COc1cccc(CNc2ccc3nc(-c4ccc(N)cc4)c(OC)n3n2)c1,n,n,n,n,n
Nc1c(C(=O)NCC2CCCO2)c2nc3ccccc3nc2n1-c1ccccc1 (centres undefined),n,u,13µM,n,n
COc1cccc(NC(=O)Nc2cc(-c3cn4cccnc4n3)ccc2C)c1,n[10.9 µM],n,x,u,n
Cc1ccc(C)c(NC(=O)CSc2nncn3c2cc2sccc23)c1,n[10.9 µM],u,x,n,n
CCOc1cc(C(=O)NCCc2sc(-c3ccc(F)cc3)nc2C)cc(OCC)c1OCC,n[10.9 µM],n,x,n,n
CCCCCn1c(=N)n(CC(O)COc2cccc(C)c2)c2ccccc21 (centres undefined),n[10.9 µM],u,x,u,10µM
COc1ccc(CCN2C(=O)c3cccnc3C2=O)cc1OC,n,n,n,n,n
CCOc1ccc(-c2cc(C(=O)N3CCN(c4ccc(C)cc4)C(C)C3)c3ccccc3n2)cc1 (centres undefined),n[10.9 µM],n,x,16µM,20µM
Cc1ccc(NC(=O)Cc2ccc(-n3c(C)nc4cccnc43)cc2)c(Cl)c1,n[10.9 µM],u,x,n,n
O=C1[C@@H]2C=CC=CC2=NC(=S)N1CCN1CCC(=C(c2ccc(F)cc2)c2ccc(F)cc2)CC1,x,n,n,n,n
NC(=O)c1cnn2c(C(F)(F)F)cc(-c3ccc(F)cc3)nc12,n,n,10µM,n,n
N#C/C(=C\c1ccc(-c2cccc(Cl)c2)o1)C(=O)Nc1cccc(C(F)(F)F)c1,n[10.9 µM],n,x,n,13µM
Cc1ccc(C(CC(=O)Nc2cc(C)cc(C)c2)N2Cc3ccccc3C2=O)cc1 (centres undefined),n[10.9 µM],u,x,n,n
COc1ccc(C(=O)Nc2ccccc2C(N)=O)cc1,n,u,u,13µM,13µM
CC(C)C1=CC2=CC[C@H]3[C@@](C)(CCC[C@]3(C)C(=O)O)[C@@H]2CC1,x,n[11.4 µM],n,x,x
COc1cccc(NC(=O)Nc2cc(-c3cn4cccnc4n3)ccc2OC)c1,n[10.9 µM],u,x,10µM,10µM
Cc1ccc(OCC(=O)Nc2ccc3nc(SCC(=O)N4CCCC4)sc3c2)cc1C,n[10.9 µM],u,x,n,n
c1ccc(Cc2nnc3sc(-c4ccco4)nn23)cc1,n,n,n,n,n
Cc1cccc(CSc2nc(N)c(C#N)c(-c3cccs3)c2C#N)c1,x,x,x,n,n
COc1ccc(-c2nc3cnc(Oc4cccc(Cl)c4)nc3n(C3CC3)c2=O)cc1,n,n[11.4 µM],3.2µM,n,n
COc1cc(-c2nnc3sc(-c4ccncc4)nn23)cc(OC)c1OC,n,n,2µM,n,n
CN(C)c1ncc2nc(-c3ccc(F)cc3)c(=O)n(-c3ccccc3)c2n1,n,n[11.4 µM],2.5µM,n,n
CCc1ccc(CNC(=O)c2ccc(-n3c(C)cc4c3CCC(C)C4)cc2)cc1 (centres undefined),x,x,x,n,x
Cc1nc2cc(NCc3nc4ccccc4n3Cc3ccccc3)ccc2n1C,x,x,x,3.98µM,2µM
SMILES,Peg3 imprint,IkB signaling,CRE Fsk mod,p53ts 32C tox,p53ts 39C kill
O=C(NC1CC1)c1ccc(-c2nc3ccccc3s2)s1,n,u,n,0.5µM,0.4µM
CC1CCN(c2ccc(-c3cccc(NS(=O)(=O)c4ccc(Cl)s4)c3)nn2)CC1,n[10.9 µM],u,x,6.31µM,3.98µM
Cc1ccc(S(=O)(=O)Nc2cc3c(C(=O)OCc4ccccc4)c(C)oc3c3ccccc23)c(C)c1,n[10.9 µM],n,x,n,n
COC(=O)c1ccc(Cn2c(SCc3cccc(C)c3)nc3ccncc32)cc1,n[10.9 µM],n,x,25µM,u
COc1ccc(Cn2c(C(=O)O)c(CNCCc3cccs3)c3ccc(C)cc32)cc1,n[10.9 µM],u,x,n,n
CCN(c1ccccc1)S(=O)(=O)c1nnc(NC(=O)c2ccco2)s1,n[10.9 µM],n,x,u,1.3µM
COc1ccc(C(=O)CSc2nc3nc(C)cc(C)n3n2)cc1OC,n,n,4µM,n,n
CCn1cc(C(=O)N2CCN(C(=O)c3ccco3)CC2)c2cc(OC)c(OC)cc2c1=O,n,n,10µM,n,n
Cc1ccc(N2CCN(C(=O)c3cnn(-c4ccc(C)c(C)c4)c3C3CCNCC3)CC2)c(C)c1,n[10.9 µM],n,x,n,20µM
CCCSc1nc2c(cnn2-c2ccc(C)cc2)c(=O)[nH]1,n,n,10µM,n,n
CCOC(=O)CSc1nc2ccc(NC(=O)COc3ccccc3)cc2s1,n[10.9 µM],n,x,n,n
CCOc1ccc(-c2cc(C(=O)N3CCN(C)CC3)c3ccccc3n2)cc1,n,n,n,2.5µM,4µM
COc1ccc2c(c1)sc1nc(-c3ccccc3)cn12,n,u,u,0.63µM,1.3µM
CCn1cc(C(=O)N2CCN(c3ccccn3)CC2)c2cc(OC)c(OC)cc2c1=O,n,n,u,n,n
COc1ccc(-c2cnc(SCC(=O)Nc3ccc4c(c3)OCO4)n2Cc2ccco2)cc1,n,u,n,n,n
Cn1nc(C(=O)Nc2cccnc2)c2ccccc2c1=O,n,n,10µM,n,n
O=C(Cn1c(=O)oc2cc(S(=O)(=O)NCc3ccccc3)ccc21)Nc1cccc(F)c1,n[10.9 µM],u,x,n,n
COc1cc(-c2nc3ccc(C)cn3c2Nc2ccc(Cl)cc2)ccc1O,n[10.9 µM],u,x,n,16µM
COc1ccc(-c2nc(SCC(=O)Nc3cccc(C(C)=O)c3)n[nH]2)cc1,n[10.9 µM],u,x,u,32µM
N#CC(=C1CCCC1)c1nc(-c2ccccc2O)cs1,n,n,n,10µM,13µM
CO[C@@H]1/C=C\O[C@]2(C)Oc3c(C)c(O)c4c(O)c(cc(O)c4c3C2=O)NC(=O)/C(C)=C\C=C/[C@H](C)[C@@H](O)[C@H](C)[C@H](O)C(C)[C@H](OC(C)=O)[C@@H]1C (some centres undefined),n[10.9 µM],x,x,x,x
COc1ccccc1C(=O)Oc1c(Sc2ccccc2)c(C)nn1C(C)(C)C,n[10.9 µM],u,x,u,u
CCC(C(=O)NC1CCCCC1)n1c(SCc2cccc(F)c2)nc2ccncc21 (centres undefined),n[10.9 µM],u,x,n,n
Cc1cc(C)c(S(=O)(=O)Nc2cccc(-c3cn4ccccc4n3)c2)c(C)c1,n[10.9 µM],n,x,n,n
O=C(O)c1ccc2cc[nH]c2c1,n,n,0.2µM,n,n
SMILES,Peg3 imprint,IkB signaling,CRE Fsk mod,p53ts 32C tox,p53ts 39C kill
Cc1cccc(NC(=O)CSc2nnc3[nH]c(=O)cc(C)n23)c1C,n[10.9 µM],n,x,n,n
CCOc1ccc(-c2cc(C(=O)N3CCN(c4cccc(C)c4)C(C)C3)c3ccccc3n2)cc1 (centres undefined),n[10.9 µM],u,x,u,u
COc1ccc(NC(=O)Nc2nnc(C)s2)cc1,n[10.9 µM],n,x,n,u
C=CCc1c(C)nc2nc(SCC(=O)Nc3ccc(C)c(C)c3)nn2c1C,n[10.9 µM],u,x,n,13µM
Cc1ccc(-n2ncc3c(NC4CCCCC4)ncnc32)cc1Cl,n[10.9 µM],u,x,u,u
Cc1cc(=O)[nH]c2nnc(SCC(=O)Nc3ccc(F)cc3F)n12,n[10.9 µM],n,x,n,n
CC1N=C2c3ccccc3N=C(SCC(=O)NCCc3ccccc3)N2C1=O (centres undefined),n[10.9 µM],n,x,n,n
COc1ccc(-n2c(=O)c(-c3cccc(C#N)c3)nc3cnc(N4CCNCC4)nc32)cc1,u,n[11.4 µM],10µM,n,n
COc1ccc(NC(=O)Cn2c(=O)oc3cc(S(=O)(=O)N4CCC(C)CC4)ccc32)c(OC)c1,n[10.9 µM],u,x,n,n
O=C(COc1ccc(Br)cc1Cl)Nc1ncn[nH]1,n[10.9 µM],n,x,2.51µM,u
